An excerpt weighted towards active compounds, which were near 2% of everything screened.
VCAM1 TNFa inh: reduces TNF alpha induced VCAM1 expression in HUVEC | HUVEC TNFa-induced VCAM-1 immunofluorescence, high-content imaging | inhibition, % at 2 µM | 95,000 compounds, 0.48% hits;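 active = inhibition above the batch mean plus 3 SD, with images confirmed as a hit by eye, cut at about 37% in these data; inconclusive = inhibition above that limit but hit not confirmed in images; inactive = inhibition not above that limit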;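 note: 0% = TNF-stimulated DMSO wells and 100% = unstimulated control wells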
TNFa cytotox: HUVEC cytotoxicity counter-screen, TNF alpha stimulated | HUVEC TNFalpha-stimulated, Hoechst cell count, imaging | cell count reduction, % at 2 µM | 93,000 compounds, 0.17% hits | AID 848;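 active = cell count reduction exceeding the screen mean by over 5 SD, scaled to untreated wells per plate, cut at about 78% in these data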;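 note: cells counted after 24 h of TNF alpha exposure following the 1 h pretreatment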
E-sel TNF inh: blocks E-selectin expression induced by TNF alpha. HUVEC TNFa-induced E-selectin immunofluorescence, high content. inhibition, % at 2 µM. 120,000 compounds, 0.71% hits;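 active = inhibition above the batch mean plus 3 SD, and confirmed as a hit on visual image review, cut at about 43% in these data; inconclusive = passes the inhibition cutoff but fails visual image review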;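 note: 0% = TNF-stimulated DMSO wells and 100% = unstimulated control wells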
PLAP activator: human PLAP activation | purified PLAP enzyme, luminescent substrate read-out; hits give high values | AID 696 | 96,000 compounds, 1.2% hits | P05187 | activation fold at 20 µM; in the data active = activation fold above about 2
Target sequence (P05187 whole entry, looked up): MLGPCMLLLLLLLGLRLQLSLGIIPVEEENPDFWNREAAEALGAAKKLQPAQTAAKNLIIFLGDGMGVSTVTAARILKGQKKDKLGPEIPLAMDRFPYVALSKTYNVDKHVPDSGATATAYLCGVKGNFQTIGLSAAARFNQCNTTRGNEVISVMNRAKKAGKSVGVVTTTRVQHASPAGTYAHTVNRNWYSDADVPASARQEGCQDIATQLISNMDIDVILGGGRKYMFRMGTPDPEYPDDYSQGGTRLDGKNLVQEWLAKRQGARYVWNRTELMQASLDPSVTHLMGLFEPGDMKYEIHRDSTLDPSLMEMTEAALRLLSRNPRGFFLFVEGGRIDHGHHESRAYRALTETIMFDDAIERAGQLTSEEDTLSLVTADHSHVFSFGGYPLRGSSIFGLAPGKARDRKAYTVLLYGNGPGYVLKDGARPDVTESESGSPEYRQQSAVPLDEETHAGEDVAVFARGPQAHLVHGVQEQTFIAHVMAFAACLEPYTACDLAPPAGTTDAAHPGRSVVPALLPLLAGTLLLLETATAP
cytoskel mod: alters cytoskeleton assembly in HUVEC cells; HUVEC TNFa F-actin phalloidin imaging, high content; AID 836; inhibition, % at 2 µM; 91,000 compounds, 0.18% hits;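 active = inhibition above the batch mean plus 3 SD and confirmed as a hit by visual image inspection, cut at about 30% in these data, passing the limit was not always enough; inconclusive = above the inhibition threshold but rejected on visual inspection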
* = called active by the depositor; ? = inconclusive; . = not tested or not shown.

SMILES	VCAM1 TNFa inh	TNFa cytotox	E-sel TNF inh	PLAP activator	cytoskel mod
Cc1ccc2nc(SCC(=O)Nc3cc(C)on3)[nH]c2c1	5	-18	6	1.9	2
CCCCn1c(SCC(=O)N(C)C)nnc1-c1ccncc1	.	.	-47	.	.
Cc1ccc(S(=O)(=O)N2CCN(CC(=O)NC3CCCc4ccccc43)CC2)cc1C (centres undefined)	-6	7	-3	2.1*	-1
CCS(=O)(=O)N1CCC(C(=O)NC2CCCCC2)CC1	0	-20	10	0.8	31*
CCCCOc1ccc(CSc2ncn[nH]2)cc1	14	-6	-31	2.3*	0
O=C(Nc1ccccc1)c1nnsc1S(=O)c1ccc(Cl)cc1 (centres undefined)	43*	4	80*	0.9	25
Cc1noc(NC(=O)c2ccccc2Cl)c1C#N	6	-1	17	0.9	28
CCOC(=O)c1nnc(-c2ccc(C)cc2)nc1Oc1ccccc1Cl	3	-16	28	0.9	10
CCOc1c(Br)cc(CNc2ccc3c(c2)OCCO3)cc1OC	32	44	8	0.9	23
CCOC(=O)CSc1nc2cc(OC)ccc2cc1C#N	-9	-29	100*	0.9	5
COc1ccc(/C=C2\CCc3ccccc3C2=O)cc1OC	18	-16	23	1.3	1
O=C(Nc1ccc2c(c1)OCO2)C1CC(=O)N(c2ccc3c(c2)OCCO3)C1 (centres undefined)	.	.	-20	.	.
Cc1nc2sccn2c1P(c1c(C)nc2sccn12)c1c(C)nc2sccn12	.	.	-29	1.2	.
O=C(COc1cccc2ccccc12)NNC(=O)[C@@H]1CCCC[C@@H]1C(=O)O	-8	-27	-6	2*	-6
CCOC(=O)c1c(NC(=O)c2ccccc2)sc2c(O)c(CN(CC)CC)ccc12	5	-24	.	1.5	32
COc1ccc(C(=O)/C=C/C(=O)N(Cc2ccc3c(c2)OCO3)C(C(=O)NC2CCCCC2)c2ccncc2)c(O)c1 (centres undefined)	.	.	6	.	.
CCn1nc([N+](=O)[O-])c(C(C#N)c2nc3ccccc3n2C)c(Cl)c1=O (centres undefined)	.	.	-5	.	.
Cc1cc(C)cc(NC(=O)Nc2ccc3c(c2)N(C)C(=O)CS3)c1	13	-45	11	0.9	1
CCn1ncc(Cl)c1C(=O)NC(C)c1ccccc1 (centres undefined)	.	.	13	1.1	.
c1n[nH]c(SCCCCSc2ncn[nH]2)n1	25	-8	3	2.6*	-22
CCOC(=O)C1=C(C(F)(F)F)Nc2ncnn2C1c1ccc(OC)c(OC)c1OC (centres undefined)	.	.	-4	.	.
COc1ccc(C2CC(O)(C(C)(C)O)NO2)cc1 (centres undefined)	-8	-5	47*	0.9	.
CC1CCCCN1C(=O)COC(=O)/C=C/c1ccc2ccccc2n1 (centres undefined)	.	.	25	.	.
CCCN(c1ccc(OCC)cc1)c1ncnc2nc[nH]c12	.	.	-28	2.1*	.
COc1ccc(Cn2c(CCC(=O)O)nc3cccnc32)cc1	93*	71	.	1.1	-16
SMILES	VCAM1 TNFa inh	TNFa cytotox	E-sel TNF inh	PLAP activator	cytoskel mod
CCn1cc(Cl)c(C(=O)Nc2nc3ccccc3n2CCN2CCCCC2)n1	12	-54	-2	2.3*	6
COC(=O)c1ccsc1NC(=O)C1=COCCO1	25	92*	.	1	-34
CCN(CC)C(=O)CSc1nnnn1-c1ccc(F)c(Cl)c1	.	.	31	.	.
Cc1c(Cl)c(C(=O)NC2CCCC2)nn1C	6	-16	-24	.	2
CC(Sc1nc(N)cc(=O)[nH]1)C(=O)NC1CCCCC1 (centres undefined)	94*	-10	-24	1	-7
NC1=NC(=O)/C(=C/c2cn(Cc3ccccc3)c3ccccc23)S1	.	.	-47	.	.
Cc1ccccc1Cn1nc(C)c(NC(=O)c2cc(-c3cccs3)on2)c1C	91*	80*	.	0.8	7
Cc1cc(C)c(C)c(OCCCN(C)C)c1	.	.	2	.	.
Cc1nc(SCc2ccccc2C)n[nH]1	-26	.	-15	2*	8
CCc1ccc(S(=O)(=O)NCCc2cn3ccsc3n2)s1	0	-7	.	2*	5
O=C(CCCSc1nc2ccccc2[nH]1)Nc1nnc(-c2ccccc2)o1	10	-14	-24	2.1*	23
Cc1ccc(NC2=C/C(=N/S(=O)(=O)c3cccs3)c3ccccc3C2=O)cc1C	.	.	-4	.	.
N=C(N)SCc1nc2ccccc2c(=O)n1-c1ccccc1Cl	3	-3	-17	1.5	-5
O=C(/C=C/c1ccccc1)OCc1cnc(Cl)s1	.	.	-1	.	.
Cc1cc(NCCCn2ccnc2)n2c(nc3ccccc32)c1C#N	1	0	3	0.8	-3
NC1=NC(c2ccc(Br)cc2)n2c(nc3ccccc32)N1 (centres undefined)	-6	-20	4	2.2*	15
CCc1c(C)c(C#N)c2nc3ccccc3n2c1Cl	.	.	67*	.	.
CC1CC(Nc2ccccc2)=CC(=O)O1 (centres undefined)	16	-5	44*	0.9	10
S=C(NCc1ccc(Cl)cc1Cl)NC1CCCCC1	.	.	-4	.	.
O=C(O)COc1ccc(/C=N/n2cnc3scc(-c4cccs4)c3c2=O)cc1	.	.	93*	.	.
Cc1c(NC(=O)CCc2ccccc2)cccc1[N+](=O)[O-]	.	.	-9	.	.
CCSc1nc2ccccc2n1C(=O)/C=C\c1ccc(OC)c(OC)c1	94*	22	-46	1.1	23
O=C1N/C(=N\N=C\c2ccc3ncccc3c2)SC1Cc1ccc(SC(F)F)cc1 (centres undefined)	-12	-4	-8	1.8	-12
Cc1cccc(NC(=O)c2ccc(NS(=O)(=O)c3c(C)noc3C)cc2)c1	4	0	100*	1.2	9
Cc1c(Cl)cccc1-n1ccnc1SCC(=O)O	94*	78*	.	1.3	-31
SMILES	VCAM1 TNFa inh	TNFa cytotox	E-sel TNF inh	PLAP activator	cytoskel mod
COc1ccc(-n2c(C)cc(C(=O)COc3ccc(C)nc3[N+](=O)[O-])c2C)cc1	.	.	62*	.	.
CCn1c(SCC(=O)N2CCCC2)nc2ccccc2c1=O	2	-34	.	1.3	11
CC1=C(C(=O)OCCOC(C)C)C(c2cccnc2)C2=C(CCCC2=O)N1 (centres undefined)	-10	-45	.	1.1	79*
O=C1c2ccccc2-c2ncnc3cccc1c23	6	3	65*	.	11
O=C1c2ccccc2C(=O)N1c1ccc(Cl)cn1	15	-3	-4	1.1	-3
CCOC(=O)c1c(C)c(C(=O)Nc2ccc3c(c2)OCCO3)c(C)n1C	.	.	96*	1.3	.
CC(C)(C)c1ccc(Cn2ccc(-c3ccc4c(c3)OCO4)n2)cc1	5	-1	13	1.1	-7
CC(=O)c1cccc(NC(=O)c2cc(-c3ccc(F)cc3)on2)c1	71*	73	.	0.9	-7
N#C/C(C(=O)Oc1ccccc1)=C1/Nc2ccccc2-c2ccccc21	-10	24	-1	1	-12
O=c1c2c(nc3cc(-c4ccc(Cl)cc4)[nH]n13)CCS2	.	.	10	.	.
COc1ccc(S(=O)(=O)N(C)CC(=O)N2CCN(Cc3ccccc3)CC2)cc1C	-19	-9	15	2*	-8
